Experimental data taken from PubChem BioAssay AID463173 (ICCB-Longwood Screening Facility, Harvard Medical School, 2010).
Among all 52,000 compounds or so, about 4,300 (8.3%) were called active. No stated cut-off is given here; in the data, active means survival mostly below about 52% (no sharp cut-off); inactive means mostly above about 56%. Many of the other results were omitted from the sample, so actives are more common in it than they were.

tested on: DeltatarO mutant; assay: S. aureus survival, RN4220 and DeltatarO strains – OD600, teichoic acid synthesis inhibitors, primary screen (AID 463173); details: S. aureus RN4220 wild type/DeltatarO growth, OD600, 18 h, active compounds read low, screened at 18.75 µg/mL (by protocol)

Compound | survival
COc1ccc(-n2c(SCC(=O)N3CCCc4ccccc43)nc3c([nH]c4ccccc43)c2=O)cc1 | 101% (inactive)
CCOc1ccc(CCNc2ncnc3onc(-c4ccc(Cl)cc4)c23)cc1 | 76% (inactive)
Cn1c(=O)oc2cc(S(=O)(=O)N3CCC(C(=O)N4CCN(c5ccccc5F)CC4)CC3)ccc21 | 80% (inactive)
CN(C)c1ccc(CNC(=O)c2ccccc2NC(=O)c2nsc3ccccc23)cc1 | 73% (inactive)
COc1cc(NC(=O)c2nc3cc(C)c(C)cc3n(C)c2=O)cc(OC)c1OC | 94% (inactive)
Cc1ccc(CCNC(=O)C2COc3ccccc3C2)cc1 (stereo not given) | 74% (inactive)
O=C1CCN(C(=O)/C=C/c2ccccc2)c2ccccc21 | 88% (inactive)
Cc1ccc(NC(=O)CSc2nc(=O)n(Cc3cccnc3)c3c2CCC3)cc1F | 67% (inactive)
Cc1ccc2nc(-c3ccccc3F)c(Nc3ccc(Cl)cc3)n2c1 | 16% (inactive)
CCn1nnc2cc(C(=O)Nc3ccc(C)c(Cl)c3)ccc21 | 54% (inactive)
CCOc1cc(C(=O)Nc2ccc(-c3nnc4n3CCCCC4)cc2)cc(OCC)c1OCC | 69% (inactive)
CC(=O)Nc1ccc2c(c1)n(C)c(=O)n2C | 85% (inactive)
O=C(NCc1cccs1)c1ccc(Cn2c(SCc3ccc(F)cc3)nc3cccnc32)cc1 | 84% (inactive)
COc1ccc(OC)c(NC(=O)c2cc3c(n(-c4ccc(Cl)cc4)c2=O)CC(C)(C)CC3=O)c1 | 69% (inactive)
O=C(O)CCCNC1C=CS(=O)(=O)C1 (stereo not given) | 91% (inactive)
CCc1ccc2oc(-c3cccc(NC(=O)c4ccc(-c5cccc([N+](=O)[O-])c5)o4)c3)nc2c1 | 58% (inactive)
COC(=O)c1c(SC)nc2ccccc2c1OCc1cc(C)ccc1C | 144% (inactive)
COc1ccc(CNC(=O)Cn2c(=O)nc(-c3ccccc3F)c3cc(Cl)ccc32)cc1 | 72% (inactive)
COc1ccc(-c2nc(C)c(CCNC(=O)C(=O)Nc3ccccc3F)s2)cc1 | 115% (inactive)
Cc1cc(C)cc(NC(=O)c2cc(S(=O)(=O)N3CCc4ccccc43)cn2C)c1 | 63% (inactive)
CCOC(=O)c1cnc2c(C)cc(C)cc2c1Nc1ccc(OCc2ccccc2)cc1 | 17% (active)
CCC(Cn1nnc2ccccc2c1=O)NC(=O)Nc1cccc(Cl)c1 (stereo not given) | 39% (active)
CCCCN(CCCC)CC(O)Cn1cc(/C=C/C(=O)c2ccccc2)c2ccccc21 (stereo not given) | 5% (active)

Compound | survival
Cc1ccc(CNC(=O)C2CCC(CNS(=O)(=O)c3ccc4c(c3)CCCC(=O)N4)CC2)cc1 (stereo not given) | 79% (inactive)
Cc1ccc(-n2nc3c(N4CCC(C(=O)N5CCCCC5)CC4)nnc(C)c3c2C)cc1 | 85% (inactive)
CC(=O)N1c2c(cc(Br)cc2S(=O)(=O)Nc2ccccc2C)CC1C (stereo not given) | 68% (inactive)
Cc1cc(=O)n2c(C(=O)Nc3ccc(C)c(C)c3)c(C(=O)Nc3ccccc3)sc2n1 | 52% (inactive)
CCn1cc(C2N3CC4(CC)CN2CC(CC)(C3)C4=O)c2ccccc21 (stereo not given) | 73% (inactive)
COc1cccc(N2C(=O)C(CC(=O)Nc3ccc(F)cc3)N(CCC3=CCCCC3)C2=O)c1 (stereo not given) | 53% (inactive)
CCCCOc1cccc(C(=O)N(Cc2sccc2C)C2CCS(=O)(=O)C2)c1 (stereo not given) | 73% (inactive)
CCCCC(=O)N1CCc2cc(OC)c(OC)cc2C1COc1ccc(C(=O)OCC)cc1 (stereo not given) | 70% (inactive)
Cc1cccc(-c2nc(SCC(=O)Nc3cccc(C(F)(F)F)c3)n3[nH]c(=O)cc3n2)c1 | 0% (active)
Cn1c(=O)c2c(nc(NCc3ccccc3)n2Cc2ccc(Cl)c(Cl)c2)n(C)c1=O | 42% (inactive)
Cc1ccc(CCNC(=O)C2CCCN(Cc3nc(-c4cccc(Cl)c4)oc3C)C2)cc1 (stereo not given) | 25% (active)
CCC(=O)N1CCc2cc(S(=O)(=O)Nc3cc(C)ccc3OC)ccc21 | 84% (inactive)
COc1ccc(OCc2ccc(-c3nc(C#N)c(NCc4cccnc4)o3)o2)cc1 | 56% (inactive)
COC(=O)CC1Oc2ccc(Cl)cc2-n2cc(-c3ccc(F)cc3)nc21 (stereo not given) | 90% (inactive)
Cc1ccc(CNC(=O)c2ccc(-c3nc(CN4CCc5ccccc54)c(C)o3)cc2)cc1 | 84% (inactive)
COc1ccc(-c2cc(C(F)(F)F)nc(NCc3ccc(Cl)cc3)n2)cc1 | 3% (active)
CCc1cccc(-n2nnc(-c3nsc(NC(=O)c4cccs4)n3)c2C)c1 | -5% (active)
COc1ccc(C(C(=O)Nc2ccc(C(C)C)cc2)N(C)C(=O)Cc2cccs2)cc1 (stereo not given) | 127% (inactive)
Cc1ccccc1CN1C(=O)c2ccccc2S(=O)(=O)c2ccc(C(=O)OCC3CCCO3)cc21 (stereo not given) | 71% (inactive)
CN(Cc1ccccc1)c1ccc(-c2nc(-c3ccccc3)no2)cc1[N+](=O)[O-] | 69% (inactive)
COC(=O)c1cc(C)nc2c1c(=O)nc(SCc1cccc(C)c1)n2C1CC1 | 78% (inactive)
CCOc1ccc(-c2nonc2NC(=O)c2oc3cc(C)ccc3c2C)cc1OCC | 87% (inactive)
CCN1C(C(=O)c2ccccc2)=C(OC(=O)COc2ccccc2)c2ccccc2S1(=O)=O | 41% (active)

Compound | survival
CCCN1CCc2nc(N3CCN(c4ncccn4)CC3)ncc2C1 | 75% (inactive)
CCN(Cc1ccccc1)c1ncnc2c1nnn2C | 57% (inactive)
O=C(Nc1ccc(O)c(-c2nc3ccccc3o2)c1)c1sc2ccccc2c1Cl | 105% (inactive)
CCCCN(C)S(=O)(=O)c1cc(-c2cc(C)no2)ccc1C | 84% (inactive)
CC(=O)Nc1cccc(-c2nnc(SCC(=O)c3ccc([N+](=O)[O-])cc3)o2)c1 | 130% (inactive)
CCN(CC)C(=O)C1CCCN(c2ncnc3onc(C)c23)C1 (stereo not given) | 99% (inactive)
COc1ccc(NC(=O)CN2C(=O)COc3ccc(S(=O)(=O)NC4CCCC4)cc32)cc1OC | 75% (inactive)
CCSc1nc(-c2ccccc2OC)nc2c1Cc1c(CO)cnc(C)c1O2 | 80% (inactive)
CCOc1ccc(S(=O)(=O)N2CCN(c3cc(Cl)ccc3Cl)CC2)c2ccccc12 | 64% (inactive)
COc1ccccc1OCCn1c(NC(=O)c2ccccc2Cl)nc2ccccc21 | -3% (active)
Cc1ccc(-c2cc(-c3ccccc3)nc(N3CCCC3)n2)cc1 | 115% (inactive)
Cc1ccc(COC(=O)c2[nH]c3c(c2C)C(=O)CC(c2ccc(N(C)C)cc2)C3)cc1 (stereo not given) | 77% (inactive)
Cc1ccc(C)c(N2CCN(C3(c4ccccc4)C(=O)c4ccccc4C3=O)CC2)c1 | 98% (inactive)
CCc1ccc(OCCCSc2nc(-c3ccc(C(C)(C)C)cc3)nc3cc(=O)[nH]n23)cc1 | 80% (inactive)
CCN1CCN(Cc2nc3cc(NC(=O)c4ccccc4[N+](=O)[O-])ccc3n2CC)CC1 | 78% (inactive)
COc1ccc(/C=C/C(=O)Nc2cc(-c3nc4ccccc4o3)ccc2OC)cc1 | 50% (inactive)
Cc1ccccc1NCc1nc2ccccc2n1CCOc1ccccc1 | 0% (active)
Nc1c(C(=O)Nc2ccccc2Cl)c2ccccn2c1C(=O)c1ccc(Cl)cc1 | 80% (inactive)
CCOC(=O)c1scc(-c2ccc(C)cc2)c1S(=O)(=O)Nc1ccc(OC)c(Cl)c1 | 77% (inactive)
Cc1cccc(NC(=O)C2CCCN(c3nnc(-n4c(C)ccc4C)s3)C2)c1C (stereo not given) | 75% (inactive)
Cc1ccc(NC(=O)Nc2cccs2)c(C)c1 | 91% (inactive)
Cc1ccc(-c2nc(N3CCCC(C)C3)c3ccccc3n2)cc1 (stereo not given) | -2% (active)
CCOC(=O)N1CCC(NC(=O)c2cnn(-c3cccc(Cl)c3C)c2C2CCN(C(=O)OC(C)(C)C)CC2)CC1 | 20% (active)

Compound | survival
O=C(Nc1cccc(-c2nc3ccccc3o2)c1)c1cccc2c(Cl)cccc12 | 46% (inactive)
CCOC(=O)c1c(CN(C)C)oc2ccc(O)cc12 | 88% (inactive)
CCCN(C(=O)Nc1cn(CC(C)C)c(=O)c2ccccc12)c1ccc(F)cc1 | 82% (inactive)
Cc1ccc(NC(=O)Cn2nnc(C(=O)NCCc3ccccc3)c2N)cc1C | 46% (active)
O=C(Cn1c(-c2ccccc2)noc1=O)Nc1cccc(Cl)c1Cl | 98% (inactive)
CCOC(=O)c1ccccc1NC(=O)c1sc2nc3n(c(=O)c2c1C)CCCC3 | 103% (inactive)
CCOc1ccc(OCC)c(NC(=O)c2ccc(-c3ccccc3)s2)c1 | 27% (active)
CCOc1cc(C2c3c(oc4ccccc4c3=O)C(=O)N2c2ccccn2)ccc1O (stereo not given) | 109% (inactive)
Cc1ccc(N2CCN(C(=O)c3cnn(-c4ccc(C)c(C)c4)c3C3CCNCC3)CC2)c(C)c1 | 55% (inactive)
NC(=O)c1ccc2nc(N)sc2c1 | 102% (inactive)
CCCNC(=O)c1ccc2c(c1)nc1n2CCCCC1 | 94% (inactive)
Cc1ccc(S(=O)(=O)NCC(c2ccc(N(C)C)cc2)N2CCc3ccccc32)cc1 (stereo not given) | 0% (active)
Cc1cccc(NC(=O)c2cnn(-c3ccccc3)c2-n2cccc2)c1C | 77% (inactive)
CCOC(=O)c1c(Nc2ccc(OCC)cc2)nnc(-c2ccccc2)c1-c1ccccc1 | -2% (active)
COc1ccc(OCC(=O)N(Cc2cccs2)c2ccc(OC)cc2)cc1 | 66% (inactive)
Cc1ccc(S(=O)(=O)c2nnn3c2nc(N2CCCCC2)c2sccc23)cc1 | 104% (inactive)
CCOC(=O)c1c(S(=O)(=O)N2CCCC(C(=O)Nc3cc(C)ccn3)C2)c(C)n(C)c1C (stereo not given) | 83% (inactive)
CCCCCCn1c(/C=C/c2ccccc2)nc2ccccc21 | 1% (active)
COc1ccc(-n2cnc3cc(C(=O)NCCC4=CCCCC4)ccc32)cc1 | 75% (inactive)
CCNc1nc(NCC)nc(N(C#N)CC)n1 | 62% (inactive)
COc1ccc(NC(=O)CCSc2nc(-c3ccco3)cc(C(F)(F)F)n2)cc1 | 57% (inactive)
